Assays:
[1] = target: T1, 3-phosphoinositide-dependent protein kinase 1 (Homo sapiens) (UniProt O15530); conditions: at 0.1 µM;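 note: values are mean inhibition of PDK1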
T1 sequence (whole entry): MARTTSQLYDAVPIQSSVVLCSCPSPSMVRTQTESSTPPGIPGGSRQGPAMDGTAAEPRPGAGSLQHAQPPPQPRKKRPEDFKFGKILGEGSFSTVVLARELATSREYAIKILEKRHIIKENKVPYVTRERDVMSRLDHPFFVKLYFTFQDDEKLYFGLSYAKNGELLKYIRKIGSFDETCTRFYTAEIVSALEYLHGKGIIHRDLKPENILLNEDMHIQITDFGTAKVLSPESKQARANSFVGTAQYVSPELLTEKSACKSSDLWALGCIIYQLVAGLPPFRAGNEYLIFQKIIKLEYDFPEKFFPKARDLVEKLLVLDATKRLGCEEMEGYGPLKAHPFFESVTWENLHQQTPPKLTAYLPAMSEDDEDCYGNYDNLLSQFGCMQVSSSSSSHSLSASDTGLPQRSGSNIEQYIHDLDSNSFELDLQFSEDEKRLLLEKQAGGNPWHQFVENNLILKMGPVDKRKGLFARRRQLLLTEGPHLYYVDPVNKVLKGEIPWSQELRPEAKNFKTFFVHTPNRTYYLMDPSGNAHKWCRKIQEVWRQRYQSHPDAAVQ

[2] = target: cAMP-dependent protein kinase catalytic subunit alpha (Homo sapiens) (UniProt P17612); conditions: at 0.1 µM
[3] = target: cAMP-dependent protein kinase catalytic subunit alpha (Homo sapiens) (UniProt P17612); conditions: at 1 µM
[4] = target: Protein kinase C alpha type (Homo sapiens) (UniProt P17252); conditions: at 0.1 µM
[5] = target: Protein kinase C alpha type (Homo sapiens) (UniProt P17252); conditions: at 1 µM
[6] = target: Protein kinase C beta type (Homo sapiens) (UniProt P05771); conditions: at 0.1 µM
Protein kinase C beta type (Homo sapiens), sequence (P05771 2-671 limits assumed): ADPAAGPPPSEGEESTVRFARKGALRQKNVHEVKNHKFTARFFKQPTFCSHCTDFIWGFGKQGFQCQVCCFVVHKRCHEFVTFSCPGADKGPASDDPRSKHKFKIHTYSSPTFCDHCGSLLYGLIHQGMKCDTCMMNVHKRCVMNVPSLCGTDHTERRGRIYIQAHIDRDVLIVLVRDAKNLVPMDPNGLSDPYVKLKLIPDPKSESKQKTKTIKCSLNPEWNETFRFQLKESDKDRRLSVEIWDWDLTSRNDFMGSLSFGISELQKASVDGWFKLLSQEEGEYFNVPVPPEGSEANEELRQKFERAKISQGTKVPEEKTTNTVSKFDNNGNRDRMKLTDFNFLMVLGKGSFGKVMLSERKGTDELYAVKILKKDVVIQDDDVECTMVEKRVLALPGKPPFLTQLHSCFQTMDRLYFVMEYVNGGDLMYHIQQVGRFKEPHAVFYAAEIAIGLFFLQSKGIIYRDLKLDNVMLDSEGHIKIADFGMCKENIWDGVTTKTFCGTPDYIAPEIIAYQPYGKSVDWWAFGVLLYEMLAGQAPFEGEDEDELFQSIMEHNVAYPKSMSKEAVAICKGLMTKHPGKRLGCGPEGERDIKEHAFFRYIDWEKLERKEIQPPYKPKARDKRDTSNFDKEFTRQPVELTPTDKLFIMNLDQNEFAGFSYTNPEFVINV

[7] = target: Protein kinase C beta type (Homo sapiens) (UniProt P05771); conditions: at 1 µM
[8] = target: Protein kinase C eta type (Homo sapiens) (UniProt P24723); conditions: at 0.1 µM
Protein kinase C eta type (Homo sapiens), sequence (P24723 whole entry): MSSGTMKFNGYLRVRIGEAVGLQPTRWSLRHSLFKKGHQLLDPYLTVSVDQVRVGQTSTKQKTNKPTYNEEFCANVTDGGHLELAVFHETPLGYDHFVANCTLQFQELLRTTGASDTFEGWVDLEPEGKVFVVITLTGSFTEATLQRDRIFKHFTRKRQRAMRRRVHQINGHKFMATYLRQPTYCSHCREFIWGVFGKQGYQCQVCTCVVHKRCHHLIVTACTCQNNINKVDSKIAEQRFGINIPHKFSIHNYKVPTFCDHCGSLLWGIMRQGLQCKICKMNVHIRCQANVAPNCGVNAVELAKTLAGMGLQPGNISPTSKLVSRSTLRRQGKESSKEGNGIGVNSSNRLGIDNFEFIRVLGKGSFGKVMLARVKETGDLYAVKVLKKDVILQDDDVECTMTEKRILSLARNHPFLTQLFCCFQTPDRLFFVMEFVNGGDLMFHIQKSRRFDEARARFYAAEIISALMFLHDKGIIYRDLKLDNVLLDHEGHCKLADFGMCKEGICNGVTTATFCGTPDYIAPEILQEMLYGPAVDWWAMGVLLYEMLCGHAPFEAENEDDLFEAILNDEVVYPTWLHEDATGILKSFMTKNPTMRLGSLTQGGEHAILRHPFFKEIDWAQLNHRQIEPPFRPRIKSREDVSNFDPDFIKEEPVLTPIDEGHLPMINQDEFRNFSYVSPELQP

[9] = target: Protein kinase C eta type (Homo sapiens) (UniProt P24723); conditions: at 1 µM
[10] = target: Protein kinase C gamma type (Homo sapiens) (UniProt P05129); conditions: at 0.1 µM
[11] = target: Protein kinase C gamma type (Homo sapiens) (UniProt P05129); conditions: at 1 µM
[12] = target: T2, Protein kinase C iota type (Homo sapiens) (UniProt P41743); conditions: at 0.1 µM
T2 sequence (whole entry): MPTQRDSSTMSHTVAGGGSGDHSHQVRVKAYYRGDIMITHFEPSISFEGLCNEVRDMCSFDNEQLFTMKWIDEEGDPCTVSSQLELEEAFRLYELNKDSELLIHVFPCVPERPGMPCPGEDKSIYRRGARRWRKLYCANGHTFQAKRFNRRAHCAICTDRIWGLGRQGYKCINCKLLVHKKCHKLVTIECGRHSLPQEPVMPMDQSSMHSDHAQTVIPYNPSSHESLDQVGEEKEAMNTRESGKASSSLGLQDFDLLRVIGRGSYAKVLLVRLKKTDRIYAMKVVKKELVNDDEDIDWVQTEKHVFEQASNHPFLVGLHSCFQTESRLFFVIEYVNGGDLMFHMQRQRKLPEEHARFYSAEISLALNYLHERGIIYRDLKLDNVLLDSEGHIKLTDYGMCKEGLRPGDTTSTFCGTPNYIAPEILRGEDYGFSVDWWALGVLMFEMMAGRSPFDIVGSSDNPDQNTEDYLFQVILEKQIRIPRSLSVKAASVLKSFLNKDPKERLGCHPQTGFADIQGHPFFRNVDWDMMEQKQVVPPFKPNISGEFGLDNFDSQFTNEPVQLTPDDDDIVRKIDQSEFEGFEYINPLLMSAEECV

[13] = target: T2, Protein kinase C iota type (Homo sapiens); conditions: at 1 µM
[14] = target: Protein kinase C theta type (Homo sapiens) (UniProt Q04759); conditions: at 0.1 µM
Protein kinase C theta type (Homo sapiens), sequence (Q04759 whole entry, looked up): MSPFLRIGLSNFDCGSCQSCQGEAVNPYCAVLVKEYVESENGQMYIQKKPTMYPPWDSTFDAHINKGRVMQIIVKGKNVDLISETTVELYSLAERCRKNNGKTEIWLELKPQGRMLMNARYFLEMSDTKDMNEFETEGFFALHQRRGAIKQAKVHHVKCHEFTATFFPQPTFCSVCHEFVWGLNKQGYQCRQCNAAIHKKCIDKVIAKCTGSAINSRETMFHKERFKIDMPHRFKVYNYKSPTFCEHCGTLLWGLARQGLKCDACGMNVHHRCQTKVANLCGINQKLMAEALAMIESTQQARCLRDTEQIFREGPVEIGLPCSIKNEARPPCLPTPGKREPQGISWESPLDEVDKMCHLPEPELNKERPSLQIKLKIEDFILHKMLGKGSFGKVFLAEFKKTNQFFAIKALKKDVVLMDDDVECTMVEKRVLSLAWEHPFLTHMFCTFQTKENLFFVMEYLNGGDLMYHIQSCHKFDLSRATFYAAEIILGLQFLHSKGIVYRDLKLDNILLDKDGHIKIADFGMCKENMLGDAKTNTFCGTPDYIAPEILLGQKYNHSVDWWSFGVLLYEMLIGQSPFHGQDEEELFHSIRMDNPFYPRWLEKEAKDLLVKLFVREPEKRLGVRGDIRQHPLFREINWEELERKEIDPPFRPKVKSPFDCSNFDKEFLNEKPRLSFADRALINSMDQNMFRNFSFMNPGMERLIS

[15] = target: Protein kinase C theta type (Homo sapiens) (UniProt Q04759); conditions: at 1 µM
[16] = target: Protein kinase C beta type (Homo sapiens) (UniProt P05771); conditions: at 0.1 µM; remark: listed apart in the source
[17] = target: Protein kinase C beta type (Homo sapiens) (UniProt P05771); conditions: at 1 µM; remark: listed apart in the source
[18] = target: T3, Serine/threonine-protein kinase D1 (Homo sapiens) (UniProt Q15139); conditions: at 0.1 µM
T3 sequence (whole entry): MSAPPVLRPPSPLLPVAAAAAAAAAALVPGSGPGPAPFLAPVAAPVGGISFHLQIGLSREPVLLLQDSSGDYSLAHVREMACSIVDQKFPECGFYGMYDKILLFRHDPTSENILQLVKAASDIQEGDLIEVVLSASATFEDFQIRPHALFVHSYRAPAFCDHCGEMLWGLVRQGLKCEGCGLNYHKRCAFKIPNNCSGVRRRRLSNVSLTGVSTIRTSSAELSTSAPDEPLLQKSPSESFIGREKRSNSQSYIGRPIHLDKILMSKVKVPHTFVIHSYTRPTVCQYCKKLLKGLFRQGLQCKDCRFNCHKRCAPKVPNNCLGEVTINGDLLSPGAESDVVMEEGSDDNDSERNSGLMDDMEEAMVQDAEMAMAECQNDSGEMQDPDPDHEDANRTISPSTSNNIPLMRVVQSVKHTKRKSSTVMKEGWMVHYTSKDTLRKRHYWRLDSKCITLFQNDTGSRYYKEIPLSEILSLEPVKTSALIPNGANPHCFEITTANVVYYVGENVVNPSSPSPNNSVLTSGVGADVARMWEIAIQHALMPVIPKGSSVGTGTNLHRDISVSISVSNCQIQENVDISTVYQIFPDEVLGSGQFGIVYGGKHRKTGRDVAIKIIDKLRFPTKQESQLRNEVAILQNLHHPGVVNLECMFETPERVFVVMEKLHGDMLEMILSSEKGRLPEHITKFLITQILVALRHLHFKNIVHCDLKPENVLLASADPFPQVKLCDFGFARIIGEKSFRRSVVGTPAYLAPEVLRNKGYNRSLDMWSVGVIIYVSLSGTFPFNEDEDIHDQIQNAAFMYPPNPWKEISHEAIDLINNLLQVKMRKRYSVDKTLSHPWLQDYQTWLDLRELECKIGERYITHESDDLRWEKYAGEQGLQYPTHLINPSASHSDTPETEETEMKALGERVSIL

[19] = target: T3, Serine/threonine-protein kinase D1 (Homo sapiens); conditions: at 1 µM
[20] = target: T4, Serine/threonine-protein kinase D2 (Homo sapiens) (UniProt Q9BZL6); conditions: at 0.1 µM;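 note: reported percent inhibition values are means, part of the GSK PKIS kinase panel screen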
T4 sequence (whole entry): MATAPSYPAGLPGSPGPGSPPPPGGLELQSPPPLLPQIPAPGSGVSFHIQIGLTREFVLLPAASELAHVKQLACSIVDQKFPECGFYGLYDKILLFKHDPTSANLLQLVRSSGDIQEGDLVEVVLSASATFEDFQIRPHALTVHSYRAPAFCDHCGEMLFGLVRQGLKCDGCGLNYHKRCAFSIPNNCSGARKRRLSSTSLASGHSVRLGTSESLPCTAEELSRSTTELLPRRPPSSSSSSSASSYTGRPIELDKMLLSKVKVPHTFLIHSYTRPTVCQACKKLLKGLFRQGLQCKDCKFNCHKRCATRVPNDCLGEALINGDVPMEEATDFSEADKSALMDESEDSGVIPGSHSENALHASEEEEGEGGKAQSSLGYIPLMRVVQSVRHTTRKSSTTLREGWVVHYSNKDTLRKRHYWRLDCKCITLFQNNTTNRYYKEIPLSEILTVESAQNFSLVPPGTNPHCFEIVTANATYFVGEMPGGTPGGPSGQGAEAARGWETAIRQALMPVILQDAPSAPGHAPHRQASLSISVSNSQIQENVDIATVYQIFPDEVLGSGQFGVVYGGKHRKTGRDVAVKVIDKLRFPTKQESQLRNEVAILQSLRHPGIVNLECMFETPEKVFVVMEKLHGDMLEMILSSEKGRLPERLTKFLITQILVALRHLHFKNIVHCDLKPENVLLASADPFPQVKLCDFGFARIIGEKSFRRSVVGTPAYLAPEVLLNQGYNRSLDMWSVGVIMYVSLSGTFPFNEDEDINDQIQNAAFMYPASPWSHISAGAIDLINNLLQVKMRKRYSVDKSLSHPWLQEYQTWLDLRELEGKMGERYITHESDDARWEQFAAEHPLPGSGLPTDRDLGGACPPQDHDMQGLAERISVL

Row | Structure (SMILES) | inhibition [1] | inhibition [2] | inhibition [3] | inhibition [4] | inhibition [5] | inhibition [6] | inhibition [7] | inhibition [8] | inhibition [9] | inhibition [10] | inhibition [11] | inhibition [12] | inhibition [13] | inhibition [14] | inhibition [15] | inhibition [16] | inhibition [17] | inhibition [18] | inhibition [19] | inhibition [20]
1 | [O-][S+]1CCN(Cc2ccc(-c3ccc4ncnc(Nc5ccc(OCc6ccccc6)c(F)c5)c4c3)o2)CC1 | 2.01% | 0.99% | 0.53% | 0.47% | 1.52% | -0.89% | -0.42% | 0.68% | 0.14% | -0.39% | -0.2% | 1.01% | 1.01% | 0.77% | -0.73% | 0.35% | 0.5% | 2.32% | 4.27% | 3.5%
2 | NCc1ccc(-c2nc(-c3ccc(Cl)c(O)c3)c(-c3ccncc3)[nH]2)cc1 | 2.25% | 1.31% | 3.95% | 0.75% | 2.46% | 5.37% | 27.9% | 1.93% | 3.81% | 0.36% | 0.42% | -0.2% | -0.02% | -0.02% | -0.18% | 0.76% | 10.8% | 0.78% | 2.64% | 1.57%
3 | Cc1ccc(C(=O)NC2CCCCC2)cc1-c1ccc(C(=O)NCC2CC2)cc1 | 3.8% | 3.21% | 1.86% | 0.96% | 2.17% | 1.17% | 1.93% | 3.2% | -0.62% | 3.68% | 3.86% | 0.11% | 2.97% | 1.39% | 0.58% | 1.11% | 3.12% | 1.97% | 2.69% | 1.98%
4 | Cc1ccc(NC(=O)c2ccnc(N3CCCC3)c2)cc1-c1ccc(C(=O)NCC2CC2)cc1 | 2.23% | -2.06% | -0.65% | -2.31% | -0.77% | 0.1% | -1.68% | 5.39% | 2.22% | 1.09% | 2.77% | 2.01% | 3.68% | 1.28% | 3.17% | 1.24% | 2.94% | 3.07% | 9.98% | 2.95%
5 | COc1ccccc1Nc1ncc(-c2ccccc2)o1 | 7.73% | 1.58% | 3.65% | 0.95% | 1.01% | 1.34% | -6.48% | 7.06% | 7.33% | -0.19% | 3.53% | 3.88% | 3.75% | 3.4% | 3.02% | 1.12% | 1.8% | 4.01% | 5.46% | 3.84%
6 | COc1ccc2cc(-c3c(-c4ccncc4)nc(-c4ccc([S+](C)[O-])cc4)n3C)ccc2c1 (stereo not given) | 0.4% | 1.97% | 9.5% | 0.25% | 0.94% | 0.88% | 7.1% | 2.61% | -1.46% | 1.09% | 0.94% | 0.48% | 2.02% | 1.01% | 0.27% | 0.67% | 3.79% | 2.99% | 5.01% | 3.94%
7 | CCn1c(-c2nonc2N)nc2cnc(Oc3cccc(NC(=O)c4ccc(OCCN5CCOCC5)cc4)c3)cc21 | 2.08% | 17.5% | 65.8% | 3.09% | 34.1% | 37.3% | 64.2% | 71.2% | 94.9% | 13.9% | 55% | 23.4% | 64.9% | 20% | 67.4% | 11.6% | 42.4% | 2.46% | 3.36% | 3.04%

— ChEMBL document CHEMBL1961873, “Compounds: GSK PKIS; Assays: Nanosyn kinase panel” (2012)
